PKD1 kinase inh – PKD1 (human) kinase inhibition. Q15139. PKD1 kinase fluorescence polarization assay. inhibition, % (test concentration not listed). 0.056% of 200,000 active; in the data active = inhibition above about 50%
Target sequence (Q15139 whole entry, looked up): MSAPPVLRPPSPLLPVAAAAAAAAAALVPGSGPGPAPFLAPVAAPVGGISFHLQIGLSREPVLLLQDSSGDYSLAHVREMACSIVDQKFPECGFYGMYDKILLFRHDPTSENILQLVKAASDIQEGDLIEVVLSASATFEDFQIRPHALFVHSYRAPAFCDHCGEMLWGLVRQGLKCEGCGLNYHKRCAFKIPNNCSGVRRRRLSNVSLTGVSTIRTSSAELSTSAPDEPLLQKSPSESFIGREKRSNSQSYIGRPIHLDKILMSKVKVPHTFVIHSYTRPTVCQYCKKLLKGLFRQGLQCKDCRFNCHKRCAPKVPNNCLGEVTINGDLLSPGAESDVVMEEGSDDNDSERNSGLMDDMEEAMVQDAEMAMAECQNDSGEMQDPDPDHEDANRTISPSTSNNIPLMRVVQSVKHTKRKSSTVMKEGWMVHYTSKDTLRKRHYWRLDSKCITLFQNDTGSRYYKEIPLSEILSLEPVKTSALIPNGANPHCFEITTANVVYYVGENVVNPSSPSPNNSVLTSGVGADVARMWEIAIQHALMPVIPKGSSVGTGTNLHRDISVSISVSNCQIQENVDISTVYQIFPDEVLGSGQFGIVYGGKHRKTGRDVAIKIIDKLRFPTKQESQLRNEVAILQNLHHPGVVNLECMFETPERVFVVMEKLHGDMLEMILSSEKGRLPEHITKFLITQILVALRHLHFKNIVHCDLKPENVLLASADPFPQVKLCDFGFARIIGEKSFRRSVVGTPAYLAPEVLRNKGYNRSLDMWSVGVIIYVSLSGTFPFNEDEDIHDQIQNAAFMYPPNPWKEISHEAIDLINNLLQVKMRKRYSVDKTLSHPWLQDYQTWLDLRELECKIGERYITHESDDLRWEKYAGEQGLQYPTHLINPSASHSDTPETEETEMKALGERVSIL
DTT redox prof – compounds producing H2O2 with reducing agent – biochemical, NIH compound library profiling, artefact control for MLSCN library redox annotation, primary screen; DTT-dependent redox cycling H2O2, phenol red/HRP absorbance; 100% = 100 µM peroxide control, 0% = buffer; activation, % at 10 µM; 0.03% of 200,000 active;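 active = activation of at least 50% relative to the plate's high and low controls in the primary single-dose screen; inactive = activation below 50%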;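 also: compound incubated with DTT at 0.8 mM final as the reducing agent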
zVAD death inh – L929 zVAD cell death inhibition; L929 zVAD necroptosis rescue, ATP luminescence, 24 h; with zVAD 60 µM; viability rescue, % at 10 µM; 0.38% of 220,000 active;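 active = activation, scaled between plate controls, above about 75%, limit read from the data; inactive = activation under that limit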;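 also: 0% = zVAD with DMSO and 100% = DMSO alone without zVAD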
WT yeast gro inh – growth inhibition of WT yeast, mitochondrial fusion screen; mitochondrial fusion phenotypic screen, WT strain; 2.1% of 190,000 active; AID 1362; inhibition, % at 10 µM; in the data active = inhibition above about 58%; tested in S. cerevisiae
TNF necrop inh – TNF-alpha cell death inhibition in Jurkat FADD-/- cells; Jurkat FADD-/- TNF necroptosis rescue, ATP luminescence, 24 h; 0 = TNF only, 100 = no-TNF cells; activation (protection from cell death), % at 10 µM; 0.068% of 220,000 active; AID 463075;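 active = activation, meaning protection from cell death, of at least 50% relative to plate controls; inactive = activation below 50%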;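 also: necroptosis triggered by 40 ng/mL TNF-alpha added together with compound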
PERK inhibitor – inhibitors of human PERK kinase; CHO PERK-DD fusion, SEAP luminescence translation reporter; inhibition, % at 5.6 µM; 0.17% of 220,000 active; Q9NZJ5;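 active = inhibition above the mean inhibition of all tested compounds plus 3 SD, set separately per screening campaign, cut at about 2.9% in these data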;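 also: PERK kinase domain activated by AP20187 dimerizer at 100 nM; 0% = DMSO with dimerizer and 100% = rapamycin at 8.4 µM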
PKD FP artifact – interferes with fluorescence polarization in PKD inhibitor counter-screen; shares compounds with PKD1 kinase inh; PKD1 FP assay interference counter-screen; inhibition, % at 10 µM; 85 tested, under 10 active; call rule not given here
* = called active by the depositor; . = no result given. An excerpt weighted towards active compounds, which were near 2.4% of everything screened.

SMILES	PKD1 kinase inh	DTT redox prof	zVAD death inh	WT yeast gro inh	TNF necrop inh	PERK inhibitor	others
CC(=O)c1ccc(OCCCC(=O)Nc2ccc(C)c(S(=O)(=O)N(C)C)c2)cc1	-1.5	0.6	1.1	-2.6	1.4	-0.2
COc1cc(/C=C2/SC(=S)N(c3c(C)n(C)n(-c4ccccc4)c3=O)C2=O)ccc1O	-7.1	-0.5	-1.2	12.2	-0.1	0.5
COc1cccc(-c2nc(N3CCN(C)CC3)c3ccccc3n2)c1O	.	.	2.4	.	-16.1	-2.3
O=C(CCc1ccc(S(=O)(=O)N2CCOCC2)cc1)N1CCN(Cc2ccc3c(c2)OCO3)CC1	-2.3	0.1	1.3	4.8	0.5	-0.8
COc1ccc2c(COC(=O)CCS(=O)(=O)c3ccccc3)cc(=O)oc2c1	-1.3	-0.2	1.2	-19.1	0.4	0.4
CCn1c(CSc2ncccn2)nnc1SCC(=O)N1CCc2ccccc21	99.5*	-0.3	-0.2	8.6	-4.3	-0.9	PKD FP artifact=-12.8
S=C(NCCSCc1c(Cl)cccc1Cl)Nc1ccccc1	-3.2	1.8	-0.1	81.6*	-4.5	1.2
CCC(=O)/C=C1/Sc2ccc(OC)cc2N1CCO	4.8	-0.7	11.6	-11.4	1.0	0.6
O=c1oc2cc(OCc3ccc(F)cc3F)ccc2cc1-c1ccc2ccccc2n1	4.6	0.1	0.5	0.9	2.0	-0.3
O=S(=O)(c1ccccc1)N1CCN(c2nnc(-c3ccccc3)c3ccccc23)CC1	.	.	-0.5	.	-7.0	-0.3
COC(=O)CC(NC(=O)c1cccs1)c1ccc(OC)c(OC)c1 (stereo not drawn)	0.0	-0.1	3.6	-6.4	0.3	0.0
COCCN(C(C)=O)c1nnc(-c2ccccn2)s1	-0.7	1.4	-0.1	-1.1	15.1	0.4
CNC(=O)c1ccsc1NC(=O)c1ccc2c(c1)CCCC2	-2.3	0.6	.	71.8*	-7.0	-0.3
COc1ccccc1OCC(=O)NCCSCc1cccc(Cl)c1	-5.5	0.1	1.4	26.7	1.5	0.2
CN(C)S(=O)(=O)c1ccc(N=Cc2c(C(F)(F)F)[nH]n(C)c2=O)cc1	-3.5	-2.2	2.2	-19.5	0.8	1.4
O=C(Oc1ccc(-c2nnco2)cc1)N1CCCCC1	-8.8	2.4	0.1	1.8	1.7	-0.3
Cc1c(N/N=C(\C#N)C(=O)c2ccccc2)c(=O)n(-c2ccccc2)n1C	54.9*	-0.5	5.3	6.8	-6.8	-0.1	PKD FP artifact=2.5
N#C/C(=N\Nc1cccc(Cl)c1)C(=O)c1ccccc1	-5.7	-4.4	0.6	72.3*	-5.7	1.2
NNc1nc2ccc(Cl)cc2s1	8.3	0.1	0.3	36.2	-0.4	-1.1
O=C(Cn1cnc2ccc(Cl)cc2c1=O)c1cccs1	1.1	-5.5	1.3	-6.7	67.2*	0.8
Clc1ccc2ncc(-c3nnnn3-c3ccccc3)c(-c3ccccc3)c2c1	-5.3	-5.3	-0.3	69.8*	-6.0	-0.2
S=C(NCCC1=CCCCC1)NCc1ccco1	-1.1	-1.4	-0.9	69.0*	-2.9	0.1
CS(=O)(=O)N1CCN(c2ccccc2NC(=O)c2ccc(Br)o2)CC1	95.9*	2.7	74.7	-11.0	1.5	-0.2	PKD FP artifact=-9.4
O=S(=O)(c1ccc(Cl)c(Cl)c1)c1snnc1-c1ccccc1	4.4	0.2	0.1	84.0*	-22.9	0.2
CCOC(=O)c1c(NC(=O)CSc2nnc(C)o2)sc(C)c1C	.	.	-0.1	.	1.0	-0.1
SMILES	PKD1 kinase inh	DTT redox prof	zVAD death inh	WT yeast gro inh	TNF necrop inh	PERK inhibitor	others
Nc1nc2ccccc2n1/N=C/c1cccnc1	68.8*	1.4	2.4	-6.4	-2.0	0.7	PKD FP artifact=-14.7
Clc1ccc(/C=N/N2CCN(Cc3ccccc3Cl)CC2)cc1	2.4	-2.2	3.5	66.3*	0.4	-0.1
COCCN=c1scc(-c2ccccc2)n1/N=C/c1c[nH]c2ccccc12	-2.4	0.9	4.5	78.8*	6.5	0.2
CCOC(=O)N1CCN(C(=O)CSCC(=O)Nc2nc(-c3ccc(-c4ccccc4)cc3)cs2)CC1	-9.9	-0.8	0.2	30.9	-8.5	-0.4
Cc1ccc(S(=O)(=O)N2CCOC2CNC(=O)C(=O)NCc2ccncc2)cc1 (stereo not drawn)	.	.	-0.7	.	0.0	0.4
Nc1nc2ccccc2n1/N=C/c1ccc([N+](=O)[O-])s1	52.5*	0.4	28.0	15.0	-9.2	0.1	PKD FP artifact=-12.1
O=C(Cn1cccc1C(=O)c1ccccc1)NCc1cccc(Cl)c1	-4.8	0.3	1.1	-6.2	0.5	-0.2
OCc1cn(-c2ccccc2)nc1-c1ccc(-c2nn(-c3ccccc3)cc2CO)cc1	-1.1	-0.1	0.8	-9.3	-3.2	0.3
CC(C)(C)C(=O)Nc1cccc(-c2ncon2)c1	.	.	0.6	.	1.8	0.6
O=C(CSc1nnnn1-c1ccccc1)N1CCc2ccccc21	-8.3	0.8	0.2	-1.8	-0.3	0.3
COc1ccc(CNC(=O)C2CCC(CNc3nc(=S)[nH]c4ccccc34)CC2)cc1 (stereo not drawn)	-7.6	-0.5	-0.4	-0.3	2.3	0.1
COC(=O)C1=CN(CCOC23CC4CC(CC(C4)C2)C3)C=C(C(=O)OC)C1c1ccsc1	-3.6	-0.2	1.5	67.8*	2.6	-0.4
Cc1cccc(NS(=O)(=O)c2cc(C(=O)N3CCc4ccccc4C3)ccc2Cl)c1C	-10.5	0.9	-0.6	66.3	-6.7	-1.0
O=C1NCCCc2c1oc1ccc(O)cc21	100.2*	-0.9	-1.1	-0.8	5.5	0.6	PKD FP artifact=-12.1
CC(=O)Nc1nc(C)c(CCC2OCCO2)c(=O)[nH]1	.	.	-0.3	.	-0.8	0.4
COc1cc(OC)c(-c2c3cc(O)c(=O)cc-3oc3cc(O)c(O)cc23)cc1OC	11.2	0.9	1.7	59.4*	-3.4	-0.2
Clc1cncc(Cl)c1N/N=C/c1ccncc1	91.4*	-0.1	-0.8	-23.5	-24.6	1.1	PKD FP artifact=-24.4
CCN(C(=O)COC(=O)c1c2c(nc3ccccc13)/C(=C/c1ccccc1)CC(C)C2)C1CCS(=O)(=O)C1 (stereo not drawn)	-8.4	0.4	14.9	32.2	4.7	-0.8
O=C(O)c1cc(C(=O)C2CCCCC2)c[nH]1	111.9*	-1.7	3.4	-11.6	-1.5	0.1
O=C(CN1CCCC1)Nc1c2c(nc3ccccc13)N(Cc1ccccc1)CC2	99.8*	0.0	-0.7	-11.2	2.1	-1.0	PKD FP artifact=-9.4
Cc1ccc(N/C(N)=N/c2nc(CSc3ccc(C)cc3)cc(=O)[nH]2)cc1	3.7	0.9	-0.5	9.1	-5.7	0.4
Cn1c(C(=O)NCCN2CCOCC2)cc2c(=O)n(C)c3ccccc3c21	-7.2	-0.6	54.1	-6.1	1.0	-0.1
O=C([C@H](O)c1ccccc1)N1CCC[C@H]1CO	5.1	-0.2	0.8	-3.9	0.6	1.2
COc1ccc(-c2nc(CN3CCCCC3c3nccn3C)c(C)o2)c(C)c1C (stereo not drawn)	-2.0	-0.1	-2.0	74.8*	1.8	-0.5

Screens: PubChem BioAssay, several laboratories
